Test results from PubChem BioAssay AID1479146 (National Center for Advancing Translational Sciences (NCATS), 2020).
Inconclusive results are not listed. A number with no mark means an inactive call. Active and inactive are the calls of the source. Calls follow the shape of the full dose curve.

Assay: Confirmatory qHTS for Huh7 cytotoxicity: counterscreen for inhibitors of MERS-S pseudo-typed particle cell entry
Conditions: viability; series mostly up to 57.1 µM; activity change, negative = cytotoxicity: at the top concentration

SMILES	Potency	activity change, negative = cytotoxicity
CC(C)C[C@H](NC(=O)[C@H](CCc1ccccc1)NC(=O)CN1CCOCC1)C(=O)N[C@@H](Cc1ccccc1)C(=O)N[C@@H](CC(C)C)C(=O)[C@@]1(C)CO1	0.192 µM (active)	–
C=C(C)[C@H]1Cc2c(ccc3c2O[C@@H]2COc4cc(OC)c(OC)cc4[C@@H]2C3=O)O1	6.81 µM (active)	–
CCCCCCCCCCCCOCCOCCOCCOCCOCCOCCOCCOCCOCCO	–	-10.8%
CCn1cc(C(=O)O)c(=O)c2cc(F)c(N3CCNC(C)C3)c(F)c21 (configuration not stated)	–	0%
COc1cccc2c1C(=O)c1c(O)c3c(c(O)c1C2=O)C[C@@](O)(C(=O)CO)CC3OC1CC(N2CCOC(OC)C2)C(O)C(C)O1 (some centres not stated)	0.136 µM (active)	–
CCCCN=C(N)N=C(N)N	–	0.478%
CCCCCCNC(=O)n1cc(F)c(=O)[nH]c1=O	–	-9.95%
C=CC(=O)Nc1cc(Nc2nccc(-c3cn(C)c4ccccc34)n2)c(OC)cc1N(C)CCN(C)C	10.8 µM (active)	–
COc1c(OCCCN2CCOCC2)ccc2c3n(c(=NC(=O)c4cnc(N)nc4)nc12)CCN3	–	-10.8% [at 11.2 µM]
CCN1CCN(Cc2ccc(Nc3ncc(F)c(-c4cc(F)c5nc(C)n(C(C)C)c5c4)n3)nc2)CC1	8.57 µM (active)	–
CCCN1C[C@H](C)[C@@H](O)[C@](C)(O)[C@@H](CC)OC(=O)[C@H](C)[C@@H](O[C@H]2C[C@@](C)(OC)[C@@H](O)[C@H](C)O2)C(C)[C@@H](O[C@@H]2O[C@H](C)C[C@H](N(C)C)[C@H]2O)[C@](C)(O)C[C@H]1C (some centres not stated)	–	-7.32%
C=C1c2c(Cl)ccc(O)c2C(O)=C2C(=O)[C@@]3(O)C(O)=C(C(N)=O)C(=O)[C@@H](N(C)C)[C@@H]3[C@@H](O)[C@H]12	–	-20.1%
O=C1c2c(O)ccc(O)c2C(=O)c2c(NCCNCCO)ccc(NCCNCCO)c21	17.1 µM (active)	–
COc1cc([C@@H]2c3cc4c(cc3C(O[C@@H]3O[C@@H]5CO[C@@H](c6cccs6)OC5[C@H](O)[C@H]3O)C3COC(=O)[C@@H]32)OCO4)cc(OC)c1O (some centres not stated)	5.41 µM (active)	–
COc1cccc2c1C(=O)c1c(O)c3c(c(O)c1C2=O)C[C@@](O)(C(=O)CO)C[C@@H]3O[C@H]1C[C@H](N)[C@@H](O)[C@H](C)O1	2.15 µM (active)	–
CC(C)(C)NC(=O)[C@H]1CC[C@H]2[C@@H]3CC[C@H]4NC(=O)C=C[C@]4(C)[C@H]3CC[C@]12C	–	-4.87%
C/C=C(/C)C(=O)O[C@H]1C(C)=CC23C(=O)C(C=C(CO)[C@@H](O)[C@]12O)[C@H]1[C@@H](C[C@H]3C)C1(C)C (some centres not stated)	–	-30.5%
N=C(N)c1ccc(OCCCCCOc2ccc(C(=N)N)cc2)cc1	–	-28.4%
CC(C)C(=O)Oc1ccc(CO)cc1[C@H](CCN(C(C)C)C(C)C)c1ccccc1	–	-16.1%
CCC(C)(C)C(=O)O[C@H]1C[C@@H](C)C=C2C=C[C@H](C)[C@H](CC[C@@H]3C[C@@H](O)CC(=O)O3)[C@H]21	–	0%
CCCCCCOC(=O)NC(=N)c1ccc(NCc2nc3cc(C(=O)N(CCC(=O)OCC)c4ccccn4)ccc3n2C)cc1	–	0%
Cc1nnc2n1-c1sc(CCc3ccc(CC(C)C)cc3)cc1C(c1ccccc1Cl)=NC2C (configuration not stated)	–	-18.8%
Cc1c(N)nc(C(CC(N)=O)NCC(N)C(N)=O)nc1C(=O)NC(C(=O)NC(C)C(O)C(C)C(=O)NC(C(=O)NCCc1nc(-c2nc(C(=O)NCCCN[C@@H](C)c3ccccc3)cs2)cs1)C(C)O)C(O[C@@H]1O[C@@H](CO)[C@@H](O)[C@H](O)[C@@H]1O[C@H]1O[C@H](CO)[C@@H](O)[C@H](OC(N)=O)[C@@H]1O)c1cnc[nH]1 (some centres not stated)	–	-9.73%
CC(CN(C)C)CN1c2ccccc2CCc2ccccc21 (configuration not stated)	–	2.82%
Cc1cc(-n2c(=O)[nH]c(=O)n(C)c2=O)ccc1Oc1ccc(S(=O)(=O)C(F)(F)F)cc1	–	-28%
c1ccc2c(c1)Sc1ccccc1N2CC1CN2CCC1CC2 (configuration not stated)	30.4 µM (active)	–
COc1cc(N)c(Cl)cc1C(=O)NC1CCN(CCCOc2ccc(F)cc2)CC1OC (configuration not stated)	–	-20%
